# CYP2C9 inh = inhibitors of human CYP2C9; CYP2C9 Supersomes, luciferin-H conversion, luminescence; inhibition, % at 5 µM; 96,000 tested, 20% active;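 active means blocking of liver enzyme CYP2C9 beyond about 50% at 5 µM, limit read from the data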
# CYP2C19 inh = blocks human cytochrome P450 2C19 | CYP2C19 Supersomes, luciferin-H EGE luminescence, 30 min | P33261 | 96,000 tested, 21% active | AID 778 | inhibition, % at 5 µM;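 active means CYP2C19 inhibition above a set limit at 5 µM in the primary screen, cut at about 50% in these data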;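 further: plate controls were negative control wells for no effect and 2.5 mM tranylcypromine positive control for full effect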
# Target sequence (P33261 whole entry, looked up): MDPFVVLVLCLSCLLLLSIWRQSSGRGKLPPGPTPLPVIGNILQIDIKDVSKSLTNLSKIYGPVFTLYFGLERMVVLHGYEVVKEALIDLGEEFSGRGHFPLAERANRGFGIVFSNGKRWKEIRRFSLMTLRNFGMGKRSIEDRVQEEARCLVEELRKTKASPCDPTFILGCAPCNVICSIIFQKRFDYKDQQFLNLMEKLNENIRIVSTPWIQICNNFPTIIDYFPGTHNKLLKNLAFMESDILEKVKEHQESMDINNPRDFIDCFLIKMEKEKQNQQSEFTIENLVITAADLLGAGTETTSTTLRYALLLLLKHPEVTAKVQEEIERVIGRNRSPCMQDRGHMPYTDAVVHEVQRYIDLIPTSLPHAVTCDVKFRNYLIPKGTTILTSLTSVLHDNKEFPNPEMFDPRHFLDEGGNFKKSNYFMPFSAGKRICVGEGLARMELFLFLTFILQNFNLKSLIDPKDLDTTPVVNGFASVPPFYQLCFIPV
# Measles CPE = protection of cells from measles virus. 140,000 tested, 1.5% active. Measles virus-infected cells, CPE protection, absorbance. protection (pct of control), % at 4 µM. AID 841; in the data active means protection mostly above about 24%, no sharp cut-off; inactive means mostly below about 26%
# CYP2C19 act = activators of human cytochrome P450 2C19; P33261; activation factor at 5 µM; AID 1025; recombinant CYP2C19, luciferin-H EGE luminescence; hits give high values; 0 = fully inhibited enzyme, 1 = untreated enzyme; 96,000 tested, under 10 active;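 active means activation factor of at least 2 at 5 µM in the primary screen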;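 further: 0 = wells with 2.5 mM tranylcypromine and 1 = vehicle-only wells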
# CYP2C9 act = CYP2C9 (human) activation. AID 1024. P11712. activation factor at 5 µM. recombinant CYP2C9, luciferin-H conversion, luminescence; hits give high values; factor 1 = untreated enzyme, 0 = blocked. 96,000 tested, 1.4% active;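 active means activation factor of 2 or more for CYP2C9 at a 5 µM dose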;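 further: 0 = sulfaphenazole-blocked wells and 1 = vehicle-only wells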
# Starred values were filed as active, the others as inactive; . = not tested or not shown. An excerpt weighted towards active compounds, which were near 22% of everything screened.
SMILES,CYP2C9 inh,CYP2C19 inh,Measles CPE,CYP2C19 act,CYP2C9 act
COc1ccc(C2N=C(Nc3ccc(C)cc3)Nc3nc(C)cc(=O)n32)cc1 (configuration not stated),10,6,24,0.9,0.9
CCOc1ccccc1C1C(C(=O)OC)=C(N)OC2=C1C(=O)CCC2 (configuration not stated),70*,93*,5,0.1,0.3
CCN1c2ccccc2NC2C1C(C(C)=O)C(=O)N2c1ccc(Cl)cc1 (configuration not stated),79*,92*,7,0.1,0.2
CCC(CC)NC(=O)C1CCN(S(=O)(=O)c2cccs2)CC1,41,24,12,0.8,0.6
Cc1ccc2nc(Nc3nc(CSc4nnnn4-c4ccccc4)cc(=O)[nH]3)nc(C)c2c1,80*,67*,19,0.3,0.2
CN(C)c1cccc(C(=O)Nc2ccc3nc4n(c(=O)c3c2)CCCCC4)c1,76*,76*,8,0.2,0.2
Cc1ccc(C(=O)n2c(=S)nc3ccccn32)cc1,8,35,6,0.6,0.9
O=C(Cn1c(=O)oc2ccccc21)NCc1ccco1,-9,15,20,0.8,1.1
CC(C)CC(NC(=O)C1CCC(C)CC1)C(=O)N1CCN(c2ccccn2)CC1 (configuration not stated),62*,81*,26,0.2,0.4
CCCCC(=O)Nc1cccc(NC(=O)c2ccccc2Br)c1,73*,58*,11,0.4,0.3
CCSc1nnc(-c2ccncc2)o1,.,.,3,.,.
CCCC(=O)Nc1nc2ccc(OCC)cc2s1,23,16,8,0.8,0.8
CCCN1C2=NCCCN2c2ccccc21,-12,9,7,0.9,1.1
CC(=O)c1cccc(NC(=O)N2CCCc3ccccc32)c1,45,47,11,0.5,0.5
Cc1nn(Cc2ccccc2Cl)c2sc(C(=O)OC3CCCC3=O)cc12 (configuration not stated),84*,98*,6,0,0.2
Cc1ccccc1C(=O)NC1CCN(CC(=O)Nc2nccs2)CC1,-10,-11,17,1.1,1.1
N#CC1=C(N)OC2=C(CC/C2=C\c2ccccc2)C1c1ccccc1 (configuration not stated),70*,26,2,0.7,0.3
COc1ccc2c(c1)C1CC(C)(NC(=O)C1C(=O)c1ccccc1)O2 (configuration not stated),5,24,4,0.8,1
CNCCCN1c2ccccc2CCc2ccccc21,.,.,10,.,.
CN(C)c1ccc(CN2CCCC(O)C2)cc1 (configuration not stated),-5,23,2,0.8,1
Cn1nc2c(c1C(=O)O)CCCC2,.,.,18,.,.
O=C(NC1CCCCCCC1)c1ccc2c(c1)OCO2,8,31,9,0.7,0.9
COc1ccc(-n2c(C)cc(/C=C3\C(=O)NN(c4ccccc4)C3=O)c2C)cc1,.,.,99*,.,.
CCCCCn1c(=O)c(Cc2ccccc2)c(O)c2ccccc21,.,.,7,.,.
COCCn1c(-c2ccc(Cl)cc2)nc2c(c(=O)c3ccccc3n2C)c1=O,.,.,10,.,.
SMILES,CYP2C9 inh,CYP2C19 inh,Measles CPE,CYP2C19 act,CYP2C9 act
Cn1c(=O)n(-c2ccccc2)c(=O)c2c3c(sc21)COC(C)(C)C3,23,38,18*,0.6,0.8
CCOC(=O)Cn1c2ccccc2c2nc3ccccc3nc21,-2,58*,46*,0.4,1
CC1CCCN(S(=O)(=O)c2ccc(NC(=O)Cn3nnc(-c4ccccc4F)n3)cc2)C1 (configuration not stated),99*,62*,11,0.4,0
C/C(Cn1nnc([N+](=O)[O-])n1)=N\NC(=O)c1ccccc1Cl,-10,9,50*,0.9,1.1
Cc1cc(C)nc(/N=C(\N)C2=C(O)CC(C)(C)CC2=O)n1,13,23,3,0.8,0.9
COc1ccc(OC)c(/C=N/c2oc(-c3ccco3)c(-c3ccco3)c2C#N)c1,36,-13,24,1.1,0.6
CCC(=O)Nc1cc(-c2nnc(OC)c3ccccc23)ccc1N1CCOCC1,36,14,23,0.9,0.6
CC1(C)CC(=O)C=C(NNC(=O)C2CCCCC2)C1,.,.,2,.,.
CCOc1ccc(C2C(C#N)=C(C)NC3=C2C(=O)c2ccccc23)cc1 (configuration not stated),97*,99*,2,0,0
CC1(C)CC(=O)C2=C(C1)OC(N)=C(C#N)C2c1ccccc1 (configuration not stated),36,73*,1,0.3,0.6
O=C(c1ccc(Cl)c(Cl)c1)c1cc(-c2ccccn2)c(N2CCOCC2)s1,65*,30,4,0.7,0.3
CCOc1ccc(NS(=O)(=O)c2cnc(Cl)c(Cl)c2)cc1,.,.,8,.,.
CCCOC(=O)CSC1=C(C#N)C(c2ccccc2OCC)C(C#N)C(=O)N1 (configuration not stated),67*,43,26,0.6,0.3
CCc1nnc(NC(=O)c2ccc3c(c2)C(=O)N(C(C)(C)C)C3=O)s1,34,6,14,0.9,0.7
COc1cc(NC(=O)c2ccc(Br)o2)ccc1NC(=O)c1ccccc1Cl,77*,98*,3,0,0.2
CCOC(=O)N1CCC(NC(=O)c2cc3c(C)nc4ccccc4c3o2)CC1,61*,40,10,0.6,0.4
C=CCN(CC=C)S(=O)(=O)c1ccc(NC(=S)NC(=O)/C=C/c2cccc3ccccc23)cc1,39,17,3,0.8,0.6
COCCN(CC(=O)Nc1cccc(C)c1)S(=O)(=O)c1ccc(S(=O)(=O)N2CCCC2)cc1,61*,-2,3,1,0.4
CCN(CC)CCNc1nc(-c2ccccc2)nnc1C(F)(F)F,-8,12,43*,0.9,1.1
N/C(=N\OC(=O)Cc1ccccc1[N+](=O)[O-])c1ccncc1,.,.,9,.,.
O=C(CSc1nnc(Cn2nnc3ccccc32)o1)Nc1ccc(Cl)cc1,.,.,28,.,.
O=C(COC(=O)C1CC(=O)N(c2ccccc2)C1)c1ccccc1 (configuration not stated),22,19,21,0.8,0.8
COc1nc(NC(C)(C)C)nc(Oc2ccc(=O)n(-c3ccccc3)n2)n1,56*,42,13,0.6,0.4
O=C(/C=C/c1ccc(Cl)cc1)N1CCN(c2ccc(Cl)cc2[N+](=O)[O-])CC1,44,54*,3,0.5,0.6
CC(=O)c1sc(N)c(C(=O)OC(C)C)c1C,45,80*,6,0.2,0.6
SMILES,CYP2C9 inh,CYP2C19 inh,Measles CPE,CYP2C19 act,CYP2C9 act
CCN(CCNC(=O)CN1CCN(Cc2ccc(Cl)cc2)C1=O)c1ccccc1,52*,57*,18,0.4,0.5
COc1cccc(/C=N/n2c(SC)nnc2-c2ccccc2)c1O,54*,26,8,0.7,0.5
Cc1ccc(C)c2[nH]c(=O)c(CN(Cc3ccco3)C(=O)Nc3ccccc3)cc12,40,26,18,0.7,0.6
Cc1ccc(N2C(=O)c3ccccc3C2Nc2cccnc2)nc1 (configuration not stated),-1,16,5,0.8,1
CCOC(=O)N1CCN(C(=O)c2sc3nc(-c4ccc(F)cc4)cn3c2C)CC1,69*,64*,20,0.4,0.3
OC(C#CCN1CCCCC1)c1ccccc1 (configuration not stated),-1,10,8,0.9,1

# Screening data from PubChem BioAssay.
